Laboratory results reported in PubChem BioAssay.
Activity calls are given as the source filed them.

Experiments:
Albumin (Bos taurus) = Albumin (Bos taurus) (UniProt P02769); experiment: bovine serum albumin binders on microarray, profiling panel, artefact control for SMM control protein annotation, biochemical, small-molecule microarray, Alexa647 label, 635/667 nm fluorescence (AID 1118); conditions: BSA-A647 binding, fluorescence 635 nm, higher = more signal;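 further: score merges 667 nm emission intensity and signal-to-noise per printed compound spot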
Sequence of Albumin (Bos taurus) (P02769 whole entry, looked up): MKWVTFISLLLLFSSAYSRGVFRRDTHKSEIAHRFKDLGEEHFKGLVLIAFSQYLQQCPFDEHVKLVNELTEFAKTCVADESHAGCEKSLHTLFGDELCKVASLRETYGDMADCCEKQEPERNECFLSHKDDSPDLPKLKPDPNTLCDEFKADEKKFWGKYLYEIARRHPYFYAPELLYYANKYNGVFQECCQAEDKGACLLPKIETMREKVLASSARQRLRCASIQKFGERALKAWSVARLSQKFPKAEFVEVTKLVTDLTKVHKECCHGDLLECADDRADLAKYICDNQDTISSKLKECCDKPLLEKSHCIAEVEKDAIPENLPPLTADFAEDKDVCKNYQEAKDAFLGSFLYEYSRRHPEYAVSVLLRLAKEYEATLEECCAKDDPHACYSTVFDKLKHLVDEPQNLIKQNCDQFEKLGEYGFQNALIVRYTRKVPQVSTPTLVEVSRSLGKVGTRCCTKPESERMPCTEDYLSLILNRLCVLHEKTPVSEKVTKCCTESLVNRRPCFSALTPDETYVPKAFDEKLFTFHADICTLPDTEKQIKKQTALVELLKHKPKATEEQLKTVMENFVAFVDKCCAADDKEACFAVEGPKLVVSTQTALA

[1] = small-molecule microarray binders of probe aXIP, primary screen, biochemical, NeuroSMM set, 635/667 nm fluorescence (AID 1119); conditions: higher = more signal, called active from +8 up or from −8 down;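 further: probe is the protein aXip251-270 applied at 1 µg/mL to compound-printed slides; binding of probe to printed compounds measured as 667 nm fluorescence plus signal to noise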
[2] = small-molecule binders of probe aNOTCH3, primary screen, biochemical, small-molecule microarray, 635/667 nm fluorescence (AID 1120); conditions: higher = more signal;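 further: probe is a biotin-tagged antibody raised against NOTCH3 rather than NOTCH3 protein; score merges spot fluorescence near 667 nm with spot signal to noise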
[3] = small-molecule binders of probe aNOTCH2, primary screen, biochemical, small-molecule microarray, 635/667 nm fluorescence (AID 1121); conditions: higher = more signal;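 further: score merges feature fluorescence read at 667 nm with its signal to noise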
[4] = molecular target: Carbonic anhydrase 2 (Homo sapiens) (UniProt P00918); experiment: CAII small-molecule binders, profiling panel, biochemical, small-molecule microarray, Alexa647-labelled CAII (AID 1122); conditions: CAII-A647 binding fluorescence, higher = more signal
[5] = COS7 lysate on small-molecule microarray, probe aHis, 635 nm (AID 1123); conditions: COS7 cell lysate, fluorescence, higher = more signal;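 further: z-score combines 667nm fluorescence intensity with signal-to-noise per printed compound spot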
[6] = compound binding in COS7 lysate, probe aLAP1, primary screen, cell lysate, small-molecule microarray (AID 1124); conditions: probe aLAP1, fluorescence, higher = more signal;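 further: lysate comes from COS7 cells expressing LAP1 and is applied at 0.3 µg/mL; score merges spot fluorescence near 667 nm with signal-to-noise over triplicate slides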
Sam68 (KHDRBS1) = experiment: Sam68 small-molecule binders, primary screen, biochemical, small-molecule microarray, 635 nm fluorescence (AID 1125); conditions: small-molecule microarray binding, higher = more signal;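 further: score merges 667 nm channel intensity with signal to noise over triplicate slides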
[7] = system: Chordin-like protein 2 (CHRDL2); experiment: CHRDL2 small-molecule binders, primary screen, biochemical, small-molecule microarray, 635 nm fluorescence (AID 1126); conditions: small-molecule microarray binding, fluorescence 635 nm; higher = more signal;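 further: printed compound slides probed with Chrdl2 protein at 4 µg/mL for 1 h at 4 C; score merges 667 nm emission intensity with signal to noise over three replicate slides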
[8] = molecular target: Concanavalin-A (Canavalia ensiformis) (UniProt P02866); experiment: ConA small-molecule binders, primary screen, artefact control for SMM control protein annotation, biochemical, small-molecule microarray, Alexa647 label, 635 nm (AID 1127); conditions: ConA-A647 binding fluorescence, higher = more signal;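 further: z combines 667 nm emission intensity with signal-to-noise across three replicate slides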
Sequence of Concanavalin-A (Canavalia ensiformis) (P02866 whole entry, looked up): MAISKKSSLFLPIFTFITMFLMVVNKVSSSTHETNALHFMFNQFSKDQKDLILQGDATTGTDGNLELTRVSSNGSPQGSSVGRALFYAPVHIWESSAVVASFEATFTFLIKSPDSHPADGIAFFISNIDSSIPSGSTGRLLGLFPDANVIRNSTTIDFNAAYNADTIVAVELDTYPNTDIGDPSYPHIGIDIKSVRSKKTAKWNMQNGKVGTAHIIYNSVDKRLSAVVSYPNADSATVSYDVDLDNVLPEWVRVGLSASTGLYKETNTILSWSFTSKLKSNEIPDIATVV

[9] = anti-His antibody binders, primary screen, artefact control for SMM control protein annotation, biochemical, small-molecule microarray, 635 nm fluorescence (AID 1128); conditions: anti-His Alexa647 antibody binding, higher = more signal;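 further: score merges feature fluorescence with signal-to-noise for each printed compound spot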
[10] = system: Human papillomavirus type 1a E7 protein (residues 1-88); experiment: HPV1a E7 small-molecule binders, primary screen, biochemical, small-molecule microarray, residues 1-88, 635 nm (AID 1129); conditions: small-molecule microarray binding, fluorescence 635 nm; higher = more signal
[11] = molecular target: Focal adhesion kinase 1 (Homo sapiens) (UniProt Q05397); experiment: small-molecule microarray binders of FAK, primary screen, biochemical, 635/667 nm fluorescence, BSA, DTT (AID 1130); conditions: PTK2 binding, 635 nm fluorescence, higher = more signal;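 further: composite of spot emission at 667 nm and signal to noise over triplicate slides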
Sequence of Focal adhesion kinase 1 (Homo sapiens) (Q05397 whole entry, looked up): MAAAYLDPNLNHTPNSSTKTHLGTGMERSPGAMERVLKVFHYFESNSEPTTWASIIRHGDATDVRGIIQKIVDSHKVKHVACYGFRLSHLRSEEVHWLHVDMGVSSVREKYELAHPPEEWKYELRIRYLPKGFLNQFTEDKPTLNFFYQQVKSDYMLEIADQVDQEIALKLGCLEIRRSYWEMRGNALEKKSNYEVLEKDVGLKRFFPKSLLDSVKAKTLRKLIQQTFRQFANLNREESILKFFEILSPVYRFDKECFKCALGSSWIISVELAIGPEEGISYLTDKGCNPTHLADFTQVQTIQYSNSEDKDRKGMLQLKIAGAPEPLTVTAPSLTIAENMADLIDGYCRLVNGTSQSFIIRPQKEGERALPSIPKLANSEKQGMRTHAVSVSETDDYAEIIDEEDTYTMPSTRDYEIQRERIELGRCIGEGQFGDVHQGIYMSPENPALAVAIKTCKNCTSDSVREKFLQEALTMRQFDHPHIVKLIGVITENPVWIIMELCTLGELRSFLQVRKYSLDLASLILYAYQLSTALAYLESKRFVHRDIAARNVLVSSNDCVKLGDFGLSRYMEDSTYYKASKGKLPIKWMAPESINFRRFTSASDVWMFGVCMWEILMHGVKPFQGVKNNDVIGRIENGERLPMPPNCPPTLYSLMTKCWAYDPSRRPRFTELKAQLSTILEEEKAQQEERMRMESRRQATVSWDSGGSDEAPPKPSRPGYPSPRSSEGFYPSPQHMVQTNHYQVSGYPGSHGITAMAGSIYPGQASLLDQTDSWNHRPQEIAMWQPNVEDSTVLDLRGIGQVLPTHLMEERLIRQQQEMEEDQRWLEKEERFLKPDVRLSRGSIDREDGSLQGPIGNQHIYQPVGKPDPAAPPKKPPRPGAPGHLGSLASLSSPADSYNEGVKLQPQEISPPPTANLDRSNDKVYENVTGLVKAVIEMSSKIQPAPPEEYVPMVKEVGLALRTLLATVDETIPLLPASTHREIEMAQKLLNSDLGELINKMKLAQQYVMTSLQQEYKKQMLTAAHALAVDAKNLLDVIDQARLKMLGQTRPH

[12] = system: Fibrinogen (Alexa647-labelled); experiment: fibrinogen binders on compound microarrays, profiling panel, artefact control for SMM control-protein annotation, biochemical, small-molecule microarray, 635/667 nm fluorescence (AID 1131); conditions: fibrinogen-A647 binding fluorescence, higher = more signal;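 further: z-score merges 667 nm fluorescence with per-spot signal-to-noise over triplicate slides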
[13] = molecular target: Follistatin (Homo sapiens) (UniProt P19883); experiment: follistatin binders on small-molecule microarrays, primary screen, biochemical, small-molecule microarray, 635/667 nm fluorescence (AID 1132); conditions: FST binding, 635 nm fluorescence, higher = more signal
Sequence of Follistatin (Homo sapiens) (P19883 whole entry, looked up): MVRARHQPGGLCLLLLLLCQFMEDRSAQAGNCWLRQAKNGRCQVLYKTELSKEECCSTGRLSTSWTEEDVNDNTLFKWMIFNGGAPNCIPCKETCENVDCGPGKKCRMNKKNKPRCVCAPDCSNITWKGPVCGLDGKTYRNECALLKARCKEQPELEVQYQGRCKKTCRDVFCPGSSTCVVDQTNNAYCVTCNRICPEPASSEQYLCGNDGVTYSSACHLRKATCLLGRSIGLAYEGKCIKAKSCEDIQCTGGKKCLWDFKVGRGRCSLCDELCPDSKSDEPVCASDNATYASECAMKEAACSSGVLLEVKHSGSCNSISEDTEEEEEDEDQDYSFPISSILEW

[14] = molecular target: Fibroblast growth factor 2 (Homo sapiens) (UniProt P09038); experiment: FGF2 binders on small-molecule microarrays, primary screen, biochemical, small-molecule microarray, 635/667 nm fluorescence (AID 1133); conditions: small-molecule microarray binding, FGF2, fluorescence 635/667; higher = more signal
Sequence of Fibroblast growth factor 2 (Homo sapiens) (P09038 whole entry, looked up): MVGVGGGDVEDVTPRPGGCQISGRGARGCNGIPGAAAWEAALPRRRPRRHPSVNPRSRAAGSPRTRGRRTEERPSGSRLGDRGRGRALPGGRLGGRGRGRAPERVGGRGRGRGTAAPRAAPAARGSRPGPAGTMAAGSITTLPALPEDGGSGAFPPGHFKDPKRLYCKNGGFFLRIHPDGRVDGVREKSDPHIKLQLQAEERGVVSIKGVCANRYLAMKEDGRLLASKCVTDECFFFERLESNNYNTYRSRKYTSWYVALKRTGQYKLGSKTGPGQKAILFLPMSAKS

[15] = mitochondrial membrane potential change in A549 cells, profiling panel, cell-based, JC-1 fluorescence, basal, 24 h, 100 nL (AID 1138); conditions: higher = more signal;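 further: A549 lung adenocarcinoma cells under basal conditions with no added stimulus; test concentration not given here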
Lefty1 = Lefty1 binders on small-molecule microarrays, primary screen, biochemical, small-molecule microarray, 635/667 nm fluorescence (AID 1139); conditions: small-molecule microarray binding, fluorescence 635/667; higher = more signal
[16] = system: wheat germ agglutinin (Triticum aestivum), Alexa647-labelled; experiment: wheat germ agglutinin binders on compound microarrays, profiling panel, artefact control for SMM control-protein annotation, biochemical, small-molecule microarray, 635/667 nm fluorescence (AID 1140); conditions: WGA-A647 binding, 635 nm fluorescence, higher = more signal;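 further: score merges 667 nm feature emission with signal to noise over triplicate slides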
[17] = molecular target: Luciferin 4-monooxygenase (Photinus pyralis) (UniProt P08659); experiment: firefly luciferase enzyme inhibitors, primary screen, biochemical, luminescence, purified enzyme, 2006 set (AID 1141); conditions: SteadyGlo luminescence, 30 min, higher = more signal, called active from +8 up or from −8 down;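 further: cell-free assay with purified firefly luciferase at 100 ng per well in PBS; test concentration not given here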
Sequence of Luciferin 4-monooxygenase (Photinus pyralis) (P08659 whole entry, looked up): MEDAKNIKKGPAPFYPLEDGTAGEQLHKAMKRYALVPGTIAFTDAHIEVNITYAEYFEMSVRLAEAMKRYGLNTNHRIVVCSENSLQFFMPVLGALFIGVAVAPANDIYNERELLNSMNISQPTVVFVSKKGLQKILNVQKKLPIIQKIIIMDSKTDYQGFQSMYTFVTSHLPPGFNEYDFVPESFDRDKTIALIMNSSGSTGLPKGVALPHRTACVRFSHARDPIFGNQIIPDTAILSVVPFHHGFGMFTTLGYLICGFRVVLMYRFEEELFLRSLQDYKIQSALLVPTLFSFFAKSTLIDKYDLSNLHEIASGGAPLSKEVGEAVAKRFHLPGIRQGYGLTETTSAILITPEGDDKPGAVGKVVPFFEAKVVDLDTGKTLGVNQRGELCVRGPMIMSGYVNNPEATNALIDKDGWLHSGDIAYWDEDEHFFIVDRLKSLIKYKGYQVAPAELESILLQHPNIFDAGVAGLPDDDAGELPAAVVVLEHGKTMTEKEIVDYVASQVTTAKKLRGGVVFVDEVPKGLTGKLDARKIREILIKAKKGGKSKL

Row | Compound | composite z-score (Albumin (Bos taurus)) | composite Z-score [1] | composite z-score [2] | composite z-score [3] | composite z-score [4] | composite z-score [5] | composite z-score [6] | composite z-score (Sam68 (KHDRBS1)) | composite z-score [7] | composite z-score [8] | composite z-score [9] | composite z-score [10] | composite z-score [11] | composite z-score [12] | composite z-score [13] | composite z-score [14] | z-score [15] | composite z-score (Lefty1) | composite z-score [16] | z-score [17]
1 | CCCCCCCCCC(O)C1C=CC2C(=O)N(c3ccccc3)C(=O)C2N1Nc1cc(OC)c(OC)c(OC)c1 (stereo not given) | 0.168 | 0.182 (inactive) | -0.0751 | -0.14 | 0.528 | 2.25 | -0.354 | 0.683 | -0.919 | 0.932 | 0.374 | 0.675 | 0.636 | 0.585 | 0.0214 | -1.09 | -0.512 | -0.312 | 0.172 | -1.96 (inactive)
2 | C=CC[C@@H](OC(=O)Nc1ccc(OC)cc1)c1ccc(O)c(F)c1 | 0.66 | 0.683 (inactive) | -0.266 | -0.153 | 0.493 | 1.93 | 0.738 | -0.56 | -0.861 | -0.9 | 0.0579 | -0.0596 | 0.676 | -0.699 | 0.0619 | -0.448 | -1.71 | -0.201 | -0.733 | -4.17 (inactive)
3 | CO[C@H]1O[C@H](CO)[C@@H](OC(=O)CCc2ccccc2)[C@@H]2OC(=O)[C@@H](Cc3ccccc3)C/C=C/C[C@H](Cc3ccccc3)C(=O)O[C@@H]12 | 0.0544 | -0.0061 (inactive) | -0.0014 | -0.0861 | 0.116 | 0.88 | 0.338 | 1.13 | 0.0642 | 0.6 | 0.623 | 1.03 | 0.178 | 0.28 | 1.28 | 1.31 | 2.11 | 0.396 | 0.0856 | 0.769 (inactive)
4 | NC(=O)NCC#Cc1ccc2c(c1)[C@]1(C(=O)N2)[C@H](c2ccccc2OCCO)N2[C@H](c3ccccc3)[C@H](c3ccccc3)OC(=O)[C@H]2[C@@H]1C(=O)NC[C@H](O)c1ccccc1 | 0.63 | -0.17 (inactive) | -0.143 | -0.103 | 0.582 | 1.19 | 0.428 | 0.026 | -0.501 | 0.68 | 1.1 | -0.28 | 0.183 | 0.699 | 0.109 | -0.751 | -0.203 | -0.0823 | 0.91 | 0.896 (inactive)
